# Measurements published in PubChem BioAssay (NCI).
# This is part of a sample that, as a whole, favours compounds with a hit. Of some 83,000 tested, about 20% had one in any assay.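 Growth was measured after 48 h exposure to one concentration of compound in 96-well plates. Values under 10 count as active.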 Values without a mark were called inactive. Calls of active or inactive are those of the source.
# How the values were obtained:
# Experiment in all cases: NCI-60 one-dose screen, 48 h (100 = growth as untreated, 0 = no growth, -100 = all killed)
# Conditions in all cases: 10 µM unless noted
# SR leukemia = system: SR leukemia
# RPMI-8226 leukemia = system: RPMI-8226 leukemia
# OVCAR-8 ovarian = system: OVCAR-8 ovarian
# OVCAR-5 ovarian = system: OVCAR-5 ovarian
# OVCAR-4 ovarian = system: OVCAR-4 ovarian
# SK-OV-3 ovarian = system: SK-OV-3 ovarian
# IGROV1 ovarian = system: IGROV1 ovarian
# OVCAR-3 ovarian = system: OVCAR-3 ovarian
# HS 578T breast = system: HS 578T breast
# NCI/ADR-RES ovarian = system: NCI/ADR-RES ovarian
Compound,growth (SR leukemia),growth (RPMI-8226 leukemia),growth (OVCAR-8 ovarian),growth (OVCAR-5 ovarian),growth (OVCAR-4 ovarian),growth (SK-OV-3 ovarian),growth (IGROV1 ovarian),growth (OVCAR-3 ovarian),growth (HS 578T breast),growth (NCI/ADR-RES ovarian)
CN(C)CCCNC(=O)c1cncnc1Nc1ccc(OCc2cccc(F)c2)c(Cl)c1,-48.5% (active),-14.6% (active),1.06% (active),36.1%,25.7%,-24% (active),1.4% (active),6.33% (active),-30% (active),43.3%
O=C1/C=C/[C@@H](O)[C@@H]2C[C@@H](O)C[C@H]2/C=C/CCC[C@H](CCO)O1,9.21% (active),14.7%,11%,16.1%,27.8%,30.8%,17.9%,-46.9% (active),29.4%,5.98% (active)
COc1cc(-c2nc3cc(Cl)c(Cl)cc3[nH]2)ccc1OCC(=O)N=Nc1c(O)[nH]c2ccc(Cl)cc12,-30.7% (active),10.4%,2.5% (active),26.8%,12.2%,-5.3% (active),-0.308% (active),-94.3% (active),-14% (active),88.2%
CC1=C(C(=O)Nc2ccccc2)C(c2ccc3c(c2)OCO3)NC(=S)N1 (stereo not given),99.2%,109%,104%,115%,114%,110%,103%,110%,105%,106%
COC1=C(C)C(=O)N2[C@@H]1[C@H](c1ccccc1)OC21C=CC(=O)C=C1,2.4% (active),-20.7% (active),19.4%,-56.1% (active),33.4%,112%,-20.7% (active),-4.05% (active),32.6%,20.1%
CCNc1nc(O)c(/C=C2\C=Nc3ncccc32)s1,0.377% (active),29.1%,6.27% (active),8.67% (active),19.5%,-10.3% (active),21.7%,-2.07% (active),-15.1% (active),29.7%
COc1ccc(/C=C(/C(=O)n2cnnn2)c2cc(OC)c(OC)c(OC)c2)cc1,14.8%,3.48% (active),22.1%,41.2%,60.6%,14.6%,41.4%,1.46% (active),13.5%,12.2%
CN1CCN(Cc2ccc(NC(=O)c3cncc(C#Cc4cnc5ccc(Cl)nn45)c3)cc2C(F)(F)F)CC1,-2.72% (active),-25.6% (active),8.97% (active),-4.08% (active),-4.08% (active),12.3%,1.12% (active),-5.42% (active),-14.6% (active),2.61% (active)
COc1cc(OC)c2sc(-c3ccc(-n4cncc4-c4cc(OC)c(OC)c(OC)c4)cc3)nc2c1,17.3%,27.3%,76.1%,81.3%,50.2%,88.8%,63.9%,35.1%,62.2%,60.6%
OCCNCCNC(Cc1ccc(Cl)cc1)c1ccccc1 (stereo not given),88.5%,81.3%,101%,63.6%,95.6%,81%,87.3%,94.5%,91.5%,92.2%
CC1(C)CC[C@]2(CO)CC[C@]3(C)[C@H](CC[C@@H]4[C@@]5(C)CCCNC(C)(C)[C@@H]5CC[C@]43C)[C@H]2[C@H]1O,10.5%,31.4%,95%,92.8%,89.7%,92.5%,82.3%,94.3%,83.5%,93.1%
O=S(=O)(NCCCNc1nccc(-c2c(-c3cccc(F)c3)nc3occn23)n1)c1ccc(F)cc1,53.8%,37.3%,30.1%,89.9%,37%,54.5%,24.5%,55.3%,59%,42.4%
Cc1[nH]c(C2CC(c3ccc(C(F)(F)F)c(F)c3)=NN2c2ccccc2)c(C)c1C(=O)NCC(F)(F)F (stereo not given),81.6%,70.7%,87.8%,94.8%,92.5%,85.6%,67.3%,98.2%,87%,89.7%
N#Cc1cncc(-c2ccc3ncnc(Nc4cccc(Cl)c4)c3c2)c1,74.3%,80.3%,49.1%,85%,41.5%,53.4%,45.1%,58%,61.2%,72.8%
C=C(C)[C@@H]1CC[C@]2(COC(C)=O)CC[C@]3(C)[C@H](CC[C@@H]4[C@@]5(C)CCCN(C(C)=O)C(C)(C)[C@@H]5CC[C@]43C)[C@@H]12,-35.6% (active),-6.5% (active),48.6%,59.2%,50.7%,111%,57.6%,88.3%,73.3%,66.9%
CCN(CC)CCN1C(=O)c2c(c(C)c3c(oc4ccc(OC)cc43)c2C)C1=O,110%,92.5%,79.9%,88.9%,103%,111%,87.2%,115%,101%,82.6%
CCOC(=O)C(=CNc1cnc(Nc2ccc(N3CCOCC3)cc2)nc1Oc1ccc(OC)cc1)C(=O)OCC,31.6%,42.2%,43.1%,71.5%,-43.1% (active),55.5%,26.8%,-9.17% (active),35%,54.4%
N#Cc1c(-c2ccccc2)nc(SCC(O)CN2CCOCC2)nc1N1CCOCC1 (stereo not given),85.1%,105%,33.4%,61.2%,68.6%,41.1%,-29.5% (active),35.4%,6.19% (active),72.7%
COc1ccc2nc(Cl)c(/C=C3\CC(c4ccccc4)=NN(c4ccccc4)C3=O)cc2c1,76.6%,97.3%,41.8%,93.5%,37.4%,46.5%,50.7%,74.4%,32.9%,60.2%
NS(=O)(=O)c1ccc(-c2cc(-c3nnc(SCC(=O)Nc4ccc(C(=O)/C=C/c5ccc(Cl)cc5)cc4)n3-c3ccccc3)c3ccccc3n2)cc1,71.3%,10.7%,89.9%,93.1%,105%,103%,99.2%,101%,84.3%,103%
CCN1C(=O)N(CC)C2C1NN=c1s/c(=C\c3ccc[nH]3)c(=O)n12 (stereo not given),16.3%,15.5%,11.2%,22.2%,50.6%,27.1%,28.8%,-25.3% (active),7.95% (active),8.11% (active)
O=C(NNC(=O)c1ccc(NC(=O)c2ccccn2)cc1)Nc1ccc2ccccc2c1,126%,109%,102%,121%,106%,115%,109%,126%,111%,106%
O=C(N/N=C/c1cc(Cl)ccc1O)c1ccccc1Nc1ccnc(C(F)(F)F)c1,105%,47.2%,63.5%,57.4%,28.7%,25%,92.5%,38%,75%,22.6%
O=C(Nc1cc(Cl)ccc1O)c1cccc(Nc2ccnc(C(F)(F)F)c2)c1,25%,3.8% (active),39.4%,77.8%,33.8%,56.4%,75.7%,53.4%,60.4%,15.2%
Cc1c(CC(=S)N2CCOCC2)nnn1-c1cccc(C(F)(F)F)c1,105%,103%,104%,97.8%,103%,108%,104%,110%,99.9%,105%
O=C(/C=C/c1ccccc1)c1ccc(Nc2nc(Nc3ccc(F)cc3)nc(Nc3ccc(Cl)cc3)n2)cc1,78.2%,-9.92% (active),58.4%,102%,90.8%,103%,90.8%,80.2%,99.7%,76.7%
Fc1ccc2[nH]cc(-c3nc(-c4c[nH]c5ccncc45)cs3)c2c1,-6.91% (active),-24.2% (active),-41.5% (active),24.3%,-0.149% (active),63.1%,-43.2% (active),-74.3% (active),-38.3% (active),16.9%
